Hits are enriched below; roughly 19% of the tested compounds scored in any of these assays.
HT1080 IDH1KD tx: toxicity to HT-1080 IDH1 knockdown cells (counter line). HT-1080 IDH1 knockdown viability, ATP luminescence, 48 h. Potency, µM (series often up to 46.1 µM), usual class: cytotoxic. 360,000 compounds, 2% hits. AID 686971
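In this qHTS, HT-1080 cells depleted of IDH1 are exposed for 48 h at 37 °C to compound titrations. Toxicity is scored from CellTiter-Glo luminescence, with DMSO as full viability and medium alone as none.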
IL-1B inflam inh: inhibitors of inflammasome signaling (IL-1 beta secretion). activity change, % at 57.5 µM. 360,000 compounds, 4.7% hits. THP-1 LPS/ATP IL-1B secretion, AlphaLISA, 16 h; active compounds read low; in the data active = activity change below about -50%; inconclusive = mostly about -30% to -49%
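THP-1 cells pretreated 1 hr with compounds (up to 57.5 uM final), then stimulated with LPS (250 ng/mL final) plus ATP (1.25 mM final); secreted IL-1B measured by AlphaLISA after 16 hr, decreased signal indicating inhibition.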
DT40 TDP1 no CPT: qHTS for Inhibitors of human tyrosyl-DNA phosphodiesterase 1 (TDP1): qHTS in cells in absence of CPT | DT40 Tdp1-/- hTDP1 cells, no CPT, ATP luminescence, 48 h | Potency, µM (top dose mostly 46.2 µM), actives largely listed as inhibitors | 420,000 compounds, 15% hits | AID 686978, 2013; note: nearly all actives have a fitted effect of over 55% in size
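Camptothecin absent (DMSO only). Human TDP1-complemented DT40 knockout cells, 400 cells/well, 37 °C for minimum 48 hr; ATP measured via CellTiter-Glo, 30 min dark incubation, luminescence.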
DT40 TDP1 CPT: DT40-hTDP1 cell growth loss with CPT; 420,000 compounds, 12% hits; chicken DT40 Tdp1-/-;hTDP1 cells + 20 nM CPT, ATP luminescence, 48 h; Potency, µM (doses to about 46.2 µM), usual class: inhibitors; note: nearly all actives have a fitted effect of over 55% in size
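Chicken DT40 Tdp1-/- cells stably complemented with human TDP1 were seeded at 400 cells/well in medium containing 20 nM camptothecin, exposed to pin-transferred compounds, and grown at 37 °C for at least 48 hr. Viability was read as ATP luminescence.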
HT1080NT lethal: kills 2HG-producing HT-1080-NT fibrosarcoma cells. 360,000 compounds, 1.6% hits. Potency, µM (highest dose often 46.1 µM), hits mostly cytotoxic. AID 686970. HT-1080-NT fibrosarcoma viability, CellTiter-Glo ATP luminescence, 48 h;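 note: NT is the 2HG producing partner of a matched IDH1 knockdown line; nearly all actives have a fitted effect of over 55% in size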
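A 48-hour cytotoxicity screen used HT-1080-NT cells plated 2 hours before compound delivery. ATP-based CellTiter-Glo luminescence measured viability, normalized to DMSO and no-cell controls.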
A number is an active result; - = inactive; ? = inconclusive; . = no result given. Unless noted, calls come from the whole dose curve; as a rule, active = well fitted curve in the direction sought with a large enough effect; inconclusive = small, poorly fitted or top-dose-only effect, or another doubt; inactive = no such curve, though single readings can be large; an effect the other way counts as inactive or inconclusive.

SMILES	HT1080 IDH1KD tx	IL-1B inflam inh	DT40 TDP1 no CPT	DT40 TDP1 CPT	HT1080NT lethal
CN(CC(=O)Nc1cccc(S(=O)(=O)N(C)C)c1)Cc1ccccc1	-	-	?	-	-
O=C1CCC(OCc2ccccc2)CCN1[C@H](CSc1ccccc1)Cc1ccccc1 (some centres not stated)	?	-	16µM	?	?
c1ccc2c(c1)cnc1ccccc12	?	-	-	-	?
Cc1nnc(NC(=O)c2oc3ccccc3c2C)s1	-	-	-	?	-
O=c1c2sc3ccccc3c2n(Cc2ccccc2F)c(=O)n1Cc1ccccc1	.	.	?	-	.
O=S1(=O)CC(N2CCCCC2)CN1C1CCCCC1 (configuration not stated)	-	-	-	-	-
COc1cccc(C(=O)CN2C3=NCCCN3c3ccccc32)c1	-	-	21µM	21µM	-
Cn1c(=NC(=O)CS(=O)(=O)c2ccccc2)sc2cc(F)ccc21	-	-	?	?	-
Cc1cccc(Nc2nc(N)nc(-c3oc4ccccc4c3C)n2)c1	?	-75	26µM	?	?
Cc1ccc(S(=O)(=O)CS(=O)(=O)c2ccc(C)cc2)cc1	?	-	-	-	-
C=CCC[C@@H](Cc1ccc(F)cc1)C(=O)OC[C@H](Cc1c[nH]c2ccccc12)NC(=O)[C@H](CC=C)CC(=O)N(CCO)Cc1ccccc1	?	-	20.6µM	14.6µM	?
CCCCCCCCCCCCCC(=O)Nc1ccc(/C=C/c2ccnc3ccccc23)cc1	.	.	17.8µM	11.2µM	.
Cc1nnc(N2CCN(c3ccccc3)CC2)[nH]c1=O	-	-	5.8µM	5.17µM	-
Cc1ccc(C(=O)Nc2nc(-c3ccco3)c(-c3ccco3)s2)o1	-	-57.1	20.6µM	8.2µM	-
CC(C)(C)Nc1c2ccccc2nc2ccccc12	-	-92.3	18.4µM	20.6µM	-
c1ccc(COc2cccc(-c3cc4nc(NCCN5CCOCC5)ccn4n3)c2)cc1	?	-	13µM	25.9µM	14.6µM
COC(=O)c1scc(-c2ccc(C)cc2)c1S(=O)(=O)N1CCN(c2ccc(C)cc2C)CC1	.	.	9.2µM	15µM	.
C[C@@H](CN1CC(=O)NC(=O)C1)N1CC(=O)NC(=O)C1	.	.	?	-	.
C=CCn1c(=O)/c(=C/c2ccsc2)s/c1=C(\C#N)C(=O)NCCN1CCOCC1	-	-	?	-	-
CNC[C@@H](C)NC[C@@H](Cc1ccccc1)NCCc1ccccc1	-	?	4.6µM	8.2µM	?
O=C(Cn1nc(CNc2ccc(Br)cc2)[n+]2c1CCCCC2)c1ccc([N+](=O)[O-])cc1	?	-61	12µM	6.5µM	?
CC(C)C[C@H](NC(=O)c1nc[nH]c1C(=O)NCCNC(=O)OC(C)(C)C)C(=O)CNCCNC(=O)c1[nH]cnc1C(=O)N[C@@H](C)C(=O)OC(C)(C)C	-	-	?	23.1µM	?
CCOC(=O)N1CCN(C(=O)c2ccc3c(=O)n(CCOC)c(=O)[nH]c3c2)CC1	-	-	-	-	-
O=C(N/N=C/C=C/c1ccccc1)c1cccs1	-	-	-	-	-
COc1ccc(C(=O)/C=C/C(=O)N(CC(=O)NC2CCCCC2)Cc2cccs2)c(O)c1	-	-100	3.3µM	1.6µM	-
SMILES	HT1080 IDH1KD tx	IL-1B inflam inh	DT40 TDP1 no CPT	DT40 TDP1 CPT	HT1080NT lethal
CCN1C(=O)c2ccccc2S(=O)c2ccc(C(=O)N3CCN(c4cccc(Cl)c4)CC3)cc21 (configuration not stated)	.	.	18.4µM	?	.
CCc1nc2c(OCCC3CCCCC3)cccn2c1N(C)C(=O)c1ccncc1	-	-	15µM	16µM	-
N#Cc1ccccc1Cn1cc(/C=N/Nc2ccc([N+](=O)[O-])cn2)c2ccccc21	-	-	23µM	?	-
CCCN(C(=O)c1cccc(S(=O)(=O)N2CCN(C)CC2)c1)c1c(N)n(Cc2ccccc2)c(=O)[nH]c1=O	-	-	-	-	-
Nc1ccc(N=Nc2ccc(O)cc2)c(N)n1	-	-	15µM	21µM	-
CC(=O)c1cc(-c2ccccc2)n(CCC(=O)NCc2cccs2)c1C	-	-	-	-	-
COc1ccc(C(=O)Nn2c(C)nc3ccccc3c2=O)cc1[N+](=O)[O-]	-	-	-	-	-
OC(CNC1Cc2ccccc2C1)COc1ccc(Cl)cc1 (configuration not stated)	-	-	?	-	-
N#C/C(=C/c1ccc(F)cc1)c1nnc(NC(=O)c2ccccc2)s1	-	-	-	?	-
COc1ccc(-c2n[nH]c(=S)n2-c2ccc(C)cc2)cc1	-	-	?	?	-
Cc1nnc(SCC(=O)NNC(=O)c2ccc(Br)cc2)n1C	-	-	-	-	-
CCc1cccc2sc(N3CCN(C(=O)c4ccc([N+](=O)[O-])o4)CC3)nc12	?	-102.9	?	?	-
CCC(C)CNC(=O)c1cccc(OC2CCN(CC(C)(C)C)CC2)c1 (configuration not stated)	-	-	29µM	?	-
Cc1cc(C(F)(F)F)c2c(N)c(C(=O)NCc3ccc(Cl)cc3)sc2n1	-	?	?	?	-
COc1cc(C2C(C#N)=C(N)Oc3cc(N)ccc32)cc(OC)c1OC (configuration not stated)	0.581µM	-	0.651µM	0.92µM	?
Cc1nc(NC(=O)/C=C/c2ccccc2)sc1C(=O)N1CCCCC1	-	-	-	?	-
COC(=O)CSc1nc(SC)nc2c1sc1nc(-c3ccco3)c3c(c12)CC(C)(C)OC3	-	-	-	-	-
O=C(COc1ccc([N+](=O)[O-])cc1)NNC(=O)Nc1cccc(F)c1	-	-	-	-	-
O=C(CCN1C(=O)/C(=C/c2ccccc2)SC1=S)N1CCCCCC1	-	-100.8	20.6µM	11.6µM	-
Cc1nc2ccccc2c2c(N)c3ccccc3n12	-	-	21µM	?	?
CCCCCCCCCCCCCCCCCCN(CCCCCCCCCCCCCCCCCC)c1ccc(/C=C/c2ccnc3ccccc23)cc1	.	.	-	-	.
COc1ccc(C(=O)/C=C/c2ccc(OC3CSC3)cc2)cc1OC	-	-87.6	18.4µM	?	?
C[C@]12C=CC(=O)C=C1CC[C@@H]1[C@@H]2[C@@H](O)C[C@@]2(C)[C@H]1CC[C@]2(O)C(=O)CO	-	-55	?	?	-
COC(=O)c1ccc2c(=O)[nH]c(CSc3nc(-c4ccc(F)cc4)cs3)nc2c1	-	-	-	-	-
Cc1cccc2sc(N(CCCN(C)C)C(=O)c3ccc(S(=O)(=O)N4CCc5ccccc5C4)cc3)nc12	?	?	6.51µM	4.11µM	?
Cc1ccc(OCC(=O)c2c(O)c3ccccc3oc2=O)cc1C	-	-	14.6µM	?	-
